These results are taken from PubChem BioAssay (NCI).

The structures appear in SMILES notation. Compounds without any hit were thinned out: in the full panel of roughly 83,000, 20% have a hit.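 96-well plates, one dose, 48 hours. Percent growth reported; active if below 10.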 A number with no mark means an inactive call. Active and inactive are the calls of the source.

Among the test systems are SK-MEL-2 melanoma; EKVX NSCLC; SN12C renal; UO-31 renal; TK-10 renal; ACHN renal; CAKI-1 renal; A498 renal; CCRF-CEM leukemia; MOLT-4 leukemia; SR leukemia; RPMI-8226 leukemia; OVCAR-8 ovarian; OVCAR-5 ovarian; OVCAR-4 ovarian; SK-OV-3 ovarian; IGROV1 ovarian; OVCAR-3 ovarian; HS 578T breast; NCI/ADR-RES ovarian.
Common to all, as to assay: NCI-60 one-dose screen, 48 h (100 = growth as untreated, 0 = no growth, -100 = all killed)
Common to all, as to conditions: 10 µM unless noted

Consider `CC1=C(CCC(C)NCc2ccc(OCCCN3CCCCC3)cc2)C(C)(C)CCC1` (stereo not given), for which the growth is -82.1% (active) in the assay on SK-MEL-2 melanoma; -39.1% (active) in the assay on EKVX NSCLC; -60.7% (active) in the assay on SN12C renal; -95.5% (active) with UO-31 renal; -94.3% (active) in the assay with TK-10 renal; -83.6% (active) with ACHN renal. For the same molecule, the growth with CAKI-1 renal was -55.7% (active); in the assay on A498 renal, -71.5% (active); with CCRF-CEM leukemia it was -39.6% (active); in the assay on MOLT-4 leukemia it was -41.7% (active); with SR leukemia, -43.4% (active); in the assay with RPMI-8226 leukemia it was -39.6% (active). The growth in the assay with OVCAR-8 ovarian is -45.4% (active); in the assay with OVCAR-5 ovarian it was -49.8% (active); in the assay on OVCAR-4 ovarian, -4.46% (active); in the assay on SK-OV-3 ovarian, -74.1% (active); with IGROV1 ovarian, -36.6% (active); in the assay on OVCAR-3 ovarian, -70.4% (active). The growth with HS 578T breast was -52.9% (active); in the assay with NCI/ADR-RES ovarian, -40.5% (active).
Consider `CC1=C2[C@@H](CC1)[C@]1(C)O[C@@](C3CCCCC3)(C[C@H]1OC(=O)CO)[C@H]2OC(=O)/C=C/c1ccccc1`, for which the growth with SK-MEL-2 melanoma is 80.3%; in the assay on EKVX NSCLC, 83.3%; with SN12C renal, 32.1%; with UO-31 renal, -5.9% (active); in the assay with TK-10 renal, 97.6%; in the assay on ACHN renal, 3.28% (active). The growth in the assay on CAKI-1 renal was 78.4%; in the assay on A498 renal, -89.9% (active); in the assay on CCRF-CEM leukemia, 78.5%; in the assay on MOLT-4 leukemia it was 67.9%; in the assay on SR leukemia, 52.1%; in the assay with RPMI-8226 leukemia, 58.5%. Besides, the growth in the assay with OVCAR-8 ovarian is 5.17% (active); with OVCAR-5 ovarian, 88.8%; in the assay with OVCAR-4 ovarian, 92.9%; in the assay on SK-OV-3 ovarian it was 86%; in the assay on IGROV1 ovarian, 85.1%; in the assay with OVCAR-3 ovarian it was 85%. The values for the growth in the assay with HS 578T breast and with NCI/ADR-RES ovarian were -15.2% (active) and -2.43% (active), respectively.
On to `Cn1c(=O)c2[nH]c(SCC(=O)Nc3ccc(C(=O)/C=C/c4ccccc4Cl)cc3)nc2n(C)c1=O`, for which the growth in the assay on SK-MEL-2 melanoma was 126%; in the assay with EKVX NSCLC, 87.9%; in the assay on SN12C renal, 97.7%; in the assay with UO-31 renal, 92.7%; with TK-10 renal, 104%; with ACHN renal, 99%. Besides, the growth with CAKI-1 renal was 98.1%; with A498 renal, 85.6%; in the assay with CCRF-CEM leukemia, 79.5%; with MOLT-4 leukemia, 87.4%; in the assay on SR leukemia, 78.1%; with RPMI-8226 leukemia, 82.2%. The growth in the assay on OVCAR-8 ovarian is 95%; in the assay on OVCAR-5 ovarian, 101%; with OVCAR-4 ovarian, 88.3%; with SK-OV-3 ovarian, 97.3%; in the assay with IGROV1 ovarian, 100%; in the assay with OVCAR-3 ovarian it was 94.7%. The growth was 95.5% in the assay on HS 578T breast and 101% with NCI/ADR-RES ovarian.
For the molecule `O=C1/C(=C/c2ccc(O)c(O)c2)COc2ccc(-c3ccccc3)cc21`, the growth with SK-MEL-2 melanoma is 59%; in the assay on EKVX NSCLC, 78.8%; in the assay with SN12C renal, 13.9%; in the assay on UO-31 renal, -64.6% (active); with TK-10 renal it was 25.8%; with ACHN renal, 15.3%. Further, the growth in the assay with CAKI-1 renal was 4.86% (active); with A498 renal, 30.7%; with CCRF-CEM leukemia, 16.2%; in the assay with MOLT-4 leukemia, 10.9%; in the assay on SR leukemia, -20% (active); in the assay with RPMI-8226 leukemia it was -13.1% (active). In addition, the growth in the assay with OVCAR-8 ovarian is 26.5%; in the assay with OVCAR-5 ovarian it was 50.6%; in the assay with OVCAR-4 ovarian, 26.6%; with SK-OV-3 ovarian, 81.1%; with IGROV1 ovarian it was -13.1% (active); in the assay with OVCAR-3 ovarian, 20.2%. Also, the growth in the assay on HS 578T breast is 15%; in the assay on NCI/ADR-RES ovarian, 19.2%.
`O=C(CCSc1nnc2n(Cc3ccccc3)c(=O)c3c4c(sc3n12)CCCC4)N1CCN(c2ccccc2)CC1`: the growth in the assay on SK-MEL-2 melanoma is 99.1%; in the assay with EKVX NSCLC, 91.8%; in the assay with SN12C renal, 94.8%; in the assay on UO-31 renal, 94.5%; with TK-10 renal, 101%; in the assay with ACHN renal, 93.2%. In addition, the growth in the assay on CAKI-1 renal is 92.8%; in the assay on A498 renal, 106%; in the assay with CCRF-CEM leukemia it was 127%; with MOLT-4 leukemia, 111%; in the assay with SR leukemia, 121%; with RPMI-8226 leukemia, 112%. Further, the growth in the assay with OVCAR-8 ovarian is 110%; in the assay with OVCAR-5 ovarian it was 91.7%; with OVCAR-4 ovarian it was 115%; with SK-OV-3 ovarian, 108%; in the assay with IGROV1 ovarian, 103%; with OVCAR-3 ovarian, 95.9%. The growth with HS 578T breast was 108%; with NCI/ADR-RES ovarian, 96.1%.
Regarding `C=CCn1c(SCC(=O)Nc2ccc(/C(C)=N/O)cc2)nnc1-c1cc(-c2ccc(S(N)(=O)=O)cc2)nc2ccccc12`, the growth in the assay with SK-MEL-2 melanoma was 83.7%; with EKVX NSCLC, 91.8%; in the assay with SN12C renal it was 77.7%; in the assay on UO-31 renal, 74.5%; in the assay with TK-10 renal it was 121%; in the assay with ACHN renal it was 96.9%. Further, the growth was 51.9% in the assay with CAKI-1 renal; 89.2% in the assay with A498 renal; 45.8% in the assay on CCRF-CEM leukemia; 37.9% in the assay on MOLT-4 leukemia; 56.7% in the assay on SR leukemia; 48.8% in the assay with RPMI-8226 leukemia. Further, the growth with OVCAR-8 ovarian is 54.7%; with OVCAR-5 ovarian, 93.5%; in the assay with OVCAR-4 ovarian, 66.2%; in the assay with SK-OV-3 ovarian it was 109%; with IGROV1 ovarian, 30.9%; in the assay on OVCAR-3 ovarian it was 70.9%. Further, the growth with HS 578T breast is 74.1%; in the assay with NCI/ADR-RES ovarian it was 99%.
With `N#Cc1c(Nc2ccc(N3CCOCC3)cc2)nc(SCC(=O)c2ccc(Br)cc2)nc1-c1ccccc1`, the growth in the assay on SK-MEL-2 melanoma was 94.4%; in the assay with EKVX NSCLC it was 100%; in the assay with SN12C renal it was 104%; in the assay with UO-31 renal, 87.3%; with TK-10 renal it was 96.6%; with ACHN renal, 109%. In addition, the growth is 99.7% in the assay with CAKI-1 renal; 105% in the assay on A498 renal; 125% in the assay with CCRF-CEM leukemia; 99.2% in the assay on MOLT-4 leukemia; 101% in the assay on SR leukemia; 111% with RPMI-8226 leukemia. Besides, the growth with OVCAR-8 ovarian is 101%; in the assay on OVCAR-5 ovarian it was 95.6%; in the assay with OVCAR-4 ovarian, 105%; in the assay on SK-OV-3 ovarian, 95%; in the assay on IGROV1 ovarian, 107%; in the assay with OVCAR-3 ovarian, 105%. Besides, the growth was 105% in the assay with HS 578T breast and 103% in the assay on NCI/ADR-RES ovarian.
On to `Cc1cc(Nc2ccc(C(=O)N3CCCC3)cc2)nc(NCCCNc2ccnc3cc(Cl)ccc23)n1`, for which the growth in the assay on SK-MEL-2 melanoma was 99.5%; in the assay with EKVX NSCLC, 101%; in the assay on SN12C renal, 85%; in the assay with UO-31 renal, 86.7%; in the assay on TK-10 renal, 106%; in the assay with ACHN renal, 99%. The growth in the assay with CAKI-1 renal was 99.1%; in the assay on A498 renal, 95.2%; in the assay on CCRF-CEM leukemia, 65.3%; in the assay on MOLT-4 leukemia, 36.9%; in the assay on SR leukemia it was 19.1%; with RPMI-8226 leukemia, 74.8%. The growth with OVCAR-8 ovarian was 108%; in the assay on OVCAR-5 ovarian, 103%; in the assay with OVCAR-4 ovarian, 70%; with SK-OV-3 ovarian it was 101%; with IGROV1 ovarian, 76.2%; in the assay with OVCAR-3 ovarian, 90.3%. Further, the growth is 92.3% in the assay with HS 578T breast and 99.8% with NCI/ADR-RES ovarian.
